Read-outs that look alike come from different tables or passages of the source.
Experiments:
AAK1 = details: read-out: apparent Kd, n = 1
AURKA = details: read-out: apparent Kd, n = 1

Lestaurtinib
potency estimated from few doses (AAK1; compound concentrations:100 nM and 1000 nM (sheet 'Lestaurtinib' of Supplementary Table 1),run:Lestaurtinib_02606_R2,Plate:MR019): 73.7 nM
potency estimated from few doses (AAK1; compound concentrations:100 nM and 1000 nM (sheet 'Lestaurtinib' of Supplementary Table 1),run:Lestaurtinib_02624_R1,Plate:MR020): 52 nM
potency estimated from few doses (AAK1; compound concentrations:100 nM and 1000 nM (sheet 'Lestaurtinib' of Supplementary Table 1),run:Lestaurtinib_02624_R2,Plate:MR020): 66.6 nM
potency estimated from few doses (AAK1; compound concentrations:100 nM and 1000 nM (sheet 'Lestaurtinib' of Supplementary Table 1),run:Lestaurtinib_02624_R3,Plate:MR020): 69.8 nM
potency estimated from few doses (AAK1; compound concentrations:100 nM and 1000 nM (sheet 'Lestaurtinib' of Supplementary Table 1),run:Lestaurtinib_02724_R1,Plate:MR021): 69.4 nM
potency estimated from few doses (AAK1; compound concentrations:100 nM and 1000 nM (sheet 'Lestaurtinib' of Supplementary Table 1),run:Lestaurtinib_02741_R2,Plate:MR023): 113 nM
potency estimated from few doses (AAK1; compound concentrations:100 nM and 1000 nM (sheet 'Lestaurtinib' of Supplementary Table 1),run:Lestaurtinib_02741_R3,Plate:MR023): 89.7 nM
potency estimated from few doses (AAK1; compound concentrations:100 nM and 1000 nM (sheet 'Lestaurtinib' of Supplementary Table 1),run:Lestaurtinib_02748_R1,Plate:MR024): 64.3 nM
potency estimated from few doses (AAK1; compound concentrations:100 nM and 1000 nM (sheet 'Lestaurtinib' of Supplementary Table 1),run:Lestaurtinib_02748_R2,Plate:MR024): 53.8 nM
potency estimated from few doses (AAK1; compound concentrations:100 nM and 1000 nM (sheet 'Lestaurtinib' of Supplementary Table 1),run:Lestaurtinib_02748_R3,Plate:MR024): 68.7 nM
potency estimated from few doses (AAK1; compound concentrations:100 nM and 1000 nM (sheet 'Lestaurtinib' of Supplementary Table 1),run:Lestaurtinib_02752_R1,Plate:MR025): 98.6 nM
potency estimated from few doses (AAK1; compound concentrations:100 nM and 1000 nM (sheet 'Lestaurtinib' of Supplementary Table 1),run:Lestaurtinib_02765_R3,Plate:MR026): 84.5 nM
potency estimated from few doses (AAK1; compound concentrations:100 nM and 1000 nM (sheet 'Lestaurtinib' of Supplementary Table 1),run:Lestaurtinib_02766_R1,Plate:MR027): 55 nM
potency estimated from few doses (AAK1; compound concentrations:100 nM and 1000 nM (sheet 'Lestaurtinib' of Supplementary Table 1),run:Lestaurtinib_02768_R3,Plate:MR028): 80.1 nM
potency estimated from few doses (AAK1; compound concentrations:100 nM and 1000 nM (sheet 'Lestaurtinib' of Supplementary Table 1),run:Lestaurtinib_02795_R1,Plate:MR022): 81.4 nM
potency estimated from few doses (AAK1; compound concentrations:100 nM and 1000 nM (sheet 'Lestaurtinib' of Supplementary Table 1),run:Lestaurtinib_02795_R3,Plate:MR022): 154 nM
potency estimated from few doses (AAK1; compound concentrations:100 nM and 1000 nM (sheet 'Lestaurtinib' of Supplementary Table 1),run:Lestaurtinib_02802_R1,Plate:MR029): 67.9 nM
potency estimated from few doses (AAK1; compound concentrations:100 nM and 1000 nM (sheet 'Lestaurtinib' of Supplementary Table 1),run:Lestaurtinib_02802_R2,Plate:MR029): 50.7 nM
potency estimated from few doses (AAK1; compound concentrations:100 nM and 1000 nM (sheet 'Lestaurtinib' of Supplementary Table 1),run:Lestaurtinib_02896_R1,Plate:MR030): 73.7 nM
potency estimated from few doses (AAK1; compound concentrations:100 nM and 1000 nM (sheet 'Lestaurtinib' of Supplementary Table 1),run:Lestaurtinib_02896_R3,Plate:MR030): 71.3 nM
potency estimated from few doses (AAK1; compound concentrations:100 nM and 1000 nM (sheet 'Lestaurtinib' of Supplementary Table 1),run:Lestaurtinib_03172_R2,Plate:MR031): 56 nM
potency estimated from few doses (AAK1; compound concentrations:100 nM and 1000 nM (sheet 'Lestaurtinib' of Supplementary Table 1),run:Lestaurtinib_03172_R3,Plate:MR031): 66.8 nM
potency estimated from few doses (AAK1; compound concentrations:100 nM and 1000 nM (sheet 'Lestaurtinib' of Supplementary Table 1),run:Lestaurtinib_03252_R1,Plate:MR032): 96.3 nM
potency estimated from few doses (AAK1; compound concentrations:100 nM and 1000 nM (sheet 'Lestaurtinib' of Supplementary Table 1),run:Lestaurtinib_03260_R1,Plate:MR033): 73.1 nM
potency estimated from few doses (AAK1; compound concentrations:100 nM and 1000 nM (sheet 'Lestaurtinib' of Supplementary Table 1),run:Lestaurtinib_03260_R2,Plate:MR033): 77.8 nM
potency estimated from few doses (AURKA; compound concentrations:100 nM and 1000 nM (sheet 'Lestaurtinib' of Supplementary Table 1),run:Lestaurtinib_02339_R1,Plate:MR001): 20 nM
potency estimated from few doses (AURKA; compound concentrations:100 nM and 1000 nM (sheet 'Lestaurtinib' of Supplementary Table 1),run:Lestaurtinib_02339_R2,Plate:MR001): 18 nM
potency estimated from few doses (AURKA; compound concentrations:100 nM and 1000 nM (sheet 'Lestaurtinib' of Supplementary Table 1),run:Lestaurtinib_02339_R3,Plate:MR001): 18.4 nM
potency estimated from few doses (AURKA; compound concentrations:100 nM and 1000 nM (sheet 'Lestaurtinib' of Supplementary Table 1),run:Lestaurtinib_02364_R2,Plate:MR002): 21.3 nM
potency estimated from few doses (AURKA; compound concentrations:100 nM and 1000 nM (sheet 'Lestaurtinib' of Supplementary Table 1),run:Lestaurtinib_02367_R1,Plate:MR003): 16.3 nM
potency estimated from few doses (AURKA; compound concentrations:100 nM and 1000 nM (sheet 'Lestaurtinib' of Supplementary Table 1),run:Lestaurtinib_02367_R2,Plate:MR003): 18.4 nM
potency estimated from few doses (AURKA; compound concentrations:100 nM and 1000 nM (sheet 'Lestaurtinib' of Supplementary Table 1),run:Lestaurtinib_02367_R3,Plate:MR003): 18.1 nM
potency estimated from few doses (AURKA; compound concentrations:100 nM and 1000 nM (sheet 'Lestaurtinib' of Supplementary Table 1),run:Lestaurtinib_02381_R3,Plate:MR004): 17.5 nM
potency estimated from few doses (AURKA; compound concentrations:100 nM and 1000 nM (sheet 'Lestaurtinib' of Supplementary Table 1),run:Lestaurtinib_02407_R1,Plate:MR005): 16.3 nM
potency estimated from few doses (AURKA; compound concentrations:100 nM and 1000 nM (sheet 'Lestaurtinib' of Supplementary Table 1),run:Lestaurtinib_02407_R2,Plate:MR005): 18.3 nM
potency estimated from few doses (AURKA; compound concentrations:100 nM and 1000 nM (sheet 'Lestaurtinib' of Supplementary Table 1),run:Lestaurtinib_02407_R3,Plate:MR005): 18.2 nM
potency estimated from few doses (AURKA; compound concentrations:100 nM and 1000 nM (sheet 'Lestaurtinib' of Supplementary Table 1),run:Lestaurtinib_02422_R1,Plate:MR006): 15.3 nM
potency estimated from few doses (AURKA; compound concentrations:100 nM and 1000 nM (sheet 'Lestaurtinib' of Supplementary Table 1),run:Lestaurtinib_02422_R2,Plate:MR006): 7.4 nM
potency estimated from few doses (AURKA; compound concentrations:100 nM and 1000 nM (sheet 'Lestaurtinib' of Supplementary Table 1),run:Lestaurtinib_02437_R1,Plate:MR007): 20.9 nM
potency estimated from few doses (AURKA; compound concentrations:100 nM and 1000 nM (sheet 'Lestaurtinib' of Supplementary Table 1),run:Lestaurtinib_02437_R2,Plate:MR007): 21.8 nM
potency estimated from few doses (AURKA; compound concentrations:100 nM and 1000 nM (sheet 'Lestaurtinib' of Supplementary Table 1),run:Lestaurtinib_02437_R3,Plate:MR007): 3.54 nM
potency estimated from few doses (AURKA; compound concentrations:100 nM and 1000 nM (sheet 'Lestaurtinib' of Supplementary Table 1),run:Lestaurtinib_02438_R1,Plate:MR008): 15.4 nM

Source: PMC11062922 (Nature Chemical Biology, 2023)
